# Test results from PubChem BioAssay (NCI).
# The panel holds about 79,000 compounds, 15% with a hit somewhere; the sample as a whole holds those more often. Values without a mark were called inactive. Calls of active or inactive are those of the source. Rule as the data show it: active = growth inhibition above about 70%; inactive = the rest.
# Legend:
# [1] = NCI Yeast Anticancer Drug Screen. Data for the rad52 strain (AID 147);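 also: 0% = growth of vehicle-treated control cultures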; details: S. cerevisiae rad52 mutant growth inhibition, active compounds read high
# Summary of the method: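 Vehicle-treated cultures served as the reference for growth inhibition of compound-exposed yeast bearing a DNA repair mutation.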
# [2] = NCI Yeast Anticancer Drug Screen. Data for the wt1 strain (AID 149);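 also: 0% = growth of vehicle-treated wt1 cultures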; details: S. cerevisiae wt1 strain (SPY 50644) growth inhibition, active compounds read high
# Summary of the method: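 Readout: yeast growth inhibition, normalised to vehicle controls, in the wt1 strain exposed to test compounds.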
# [3] = NCI Yeast Anticancer Drug Screen. Data for the rad50EPP+ strain (AID 151);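 also: 0% = growth of vehicle-treated control cultures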; details: S. cerevisiae rad50 mutant strain, active compounds read high
# Summary of the method: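 In this screen, rad50EPP+ yeast were exposed to compounds. Growth inhibition was scored against vehicle-treated controls.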
# [4] = NCI Yeast Anticancer Drug Screen. Data for the mgt1 strain (AID 153); details: S. cerevisiae mgt1 mutant growth inhibition, active compounds read high
# Summary of the method: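 mgt1 strain exposed; growth vs vehicle control recorded as inhibition.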
# [5] = NCI Yeast Anticancer Drug Screen. Data for the rad50 strain (AID 155);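 also: 0% = growth of vehicle-only cultures of the same strain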; details: S. cerevisiae rad50 strain growth inhibition, active compounds read high
# Summary of the method: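 Compounds were tested on a yeast strain with an engineered DNA damage repair alteration; the reported value is growth inhibition normalised to vehicle treatment.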
# [6] = NCI Yeast Anticancer Drug Screen. Data for the mec2-1 strain (AID 157); details: S. cerevisiae mec2-1 strain, active compounds read high
# Summary of the method: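 Vehicle-treated cultures served as reference for growth inhibition of compound-exposed mec2-1 yeast.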
# [7] = NCI Yeast Anticancer Drug Screen. Data for the rad14 strain (AID 159);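 also: 0% = growth of vehicle-treated control cultures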; details: S. cerevisiae rad14 strain growth inhibition, active compounds read high
# Summary of the method: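 Compound-treated yeast with a defined DNA-repair lesion; growth inhibition normalised to vehicle-treated cultures.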
# [8] = NCI Yeast Anticancer Drug Screen. Data for the sgs1 mgt1 strain (AID 161);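 also: 0% = growth of cultures given vehicle only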; details: S. cerevisiae sgs1 mgt1 strain, active compounds read high
# Summary of the method: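 Inhibition of yeast growth, normalised to vehicle-treated controls, is reported for a strain bearing genetic alterations in DNA damage repair.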
# [9] = NCI Yeast Anticancer Drug Screen. Data for the CLN2oe strain (AID 163);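 also: 0% = growth of vehicle-only control cultures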; details: S. cerevisiae CLN2oe strain, active compounds read high
# Summary of the method: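 Inhibition relative to vehicle-treated yeast is reported. Cells: strain with genetic alteration in cell-cycle control, grown with compound.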
# [10] = NCI Yeast Anticancer Drug Screen. Data for the cln2 rad14 strain (AID 165);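 also: 0% = growth equal to vehicle treated cultures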; details: S. cerevisiae cln2 rad14 strain, active compounds read high
# Summary of the method: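 Each compound was tested on cln2 rad14 yeast. Inhibition of growth was calculated against vehicle-exposed controls.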
# [11] = NCI Yeast Anticancer Drug Screen. Data for the bub3 strain (AID 167); details: S. cerevisiae bub3 mutant strain, active compounds read high
# Summary of the method: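 Growth of a checkpoint-deficient yeast mutant is measured after compound exposure. Values represent inhibition relative to vehicle.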
# [12] = NCI Yeast Anticancer Drug Screen. Data for the wt2 strain (AID 169);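 also: 0% = growth of vehicle-treated yeast cultures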; details: S. cerevisiae wt2 strain growth inhibition, active compounds read high
# Summary of the method: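 Inhibition of yeast growth was determined after compound treatment, normalised to controls receiving only vehicle.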
# [13] = NCI Yeast Anticancer Drug Screen. Data for the mlh1 strain (AID 171);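 also: 0% = growth of vehicle-treated control cultures of the same strain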; details: S. cerevisiae mlh1 strain growth inhibition, active compounds read high
# Summary of the method: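 Vehicle-normalised growth inhibition of a repair- or checkpoint-altered yeast strain following compound treatment.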
# [14] = NCI Yeast Anticancer Drug Screen. Data for the mlh1 rad18 strain (AID 175); details: S. cerevisiae mlh1 rad18 strain growth inhibition, active compounds read high
# Summary of the method: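 Vehicle-treated cultures served as the reference for growth inhibition in a yeast strain carrying DNA damage repair alterations exposed to each compound.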
# [15] = NCI Yeast Anticancer Drug Screen. Data for the rad18 strain (AID 177); details: S. cerevisiae rad18 mutant growth inhibition, active compounds read high
# Summary of the method: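 Test articles were incubated with altered yeast defective in DNA damage repair. Results are given as inhibition of growth versus vehicle.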
# [16] = at 5.0 µM (retest, dose inferred, filed as 0.5)
# [17] = at 50.0 µM (retest, dose inferred, filed as 5.0)
smiles,measurement,setting,value
CC1=C[C@H]2O[C@@H]3C[C@H]4OC(=O)/C=C\C=C\C(C(C)O)OCC(O)C(C)CC(=O)OC[C@@]2(C[C@@H]1O)[C@]4(C)[C@@]31CO1 (stereo partly drawn),growth inhibition,[1]; at 1.2 µM,-21%
same,growth inhibition,[1]; at 3.7 µM,2%
same,growth inhibition,[1]; at 11.0 µM,91% (active)
same,growth inhibition,[1]; at 33.0 µM,97% (active)
same,growth inhibition,[1]; at 100.0 µM,97% (active)
same,growth inhibition,[2]; at 1.2 µM,-13%
same,growth inhibition,[2]; at 3.7 µM,24%
same,growth inhibition,[2]; at 11.0 µM,93% (active)
same,growth inhibition,[2]; at 33.0 µM,98% (active)
same,growth inhibition,[2]; at 100.0 µM,98% (active)
same,growth inhibition,[3]; at 1.2 µM,-29%
same,growth inhibition,[3]; at 3.7 µM,-43%
same,growth inhibition,[3]; at 11.0 µM,-31%
same,growth inhibition,[3]; at 33.0 µM,-46%
same,growth inhibition,[3]; at 100.0 µM,-55%
same,growth inhibition,[4]; at 1.2 µM,-54%
same,growth inhibition,[4]; at 3.7 µM,-7%
same,growth inhibition,[4]; at 11.0 µM,92% (active)
same,growth inhibition,[4]; at 33.0 µM,97% (active)
same,growth inhibition,[4]; at 100.0 µM,97% (active)
same,growth inhibition,[5]; at 1.2 µM,-23%
same,growth inhibition,[5]; at 3.7 µM,17%
same,growth inhibition,[5]; [16],41%
same,growth inhibition,[5]; at 11.0 µM,92% (active)
same,growth inhibition,[5]; at 33.0 µM,97% (active)
same,growth inhibition,[5]; [17],98% (active)
same,growth inhibition,[5]; at 50.0 µM,91.1% (active)
same,growth inhibition,[5]; at 100.0 µM,97% (active)
same,growth inhibition,[6]; at 1.2 µM,-60%
same,growth inhibition,[6]; at 3.7 µM,-3%
same,growth inhibition,[6]; [16],40%
same,growth inhibition,[6]; at 11.0 µM,88% (active)
same,growth inhibition,[6]; at 33.0 µM,97% (active)
same,growth inhibition,[6]; [17],98% (active)
same,growth inhibition,[6]; at 50.0 µM,92.2% (active)
same,growth inhibition,[6]; at 100.0 µM,97% (active)
same,growth inhibition,[7]; at 1.2 µM,-14%
same,growth inhibition,[7]; at 3.7 µM,25%
same,growth inhibition,[7]; at 11.0 µM,93% (active)
same,growth inhibition,[7]; at 33.0 µM,97% (active)
same,growth inhibition,[7]; at 100.0 µM,97% (active)
same,growth inhibition,[8]; [16],7%
same,growth inhibition,[8]; [17],12%
same,growth inhibition,[8]; at 50.0 µM,92.2% (active)
same,growth inhibition,[9]; at 1.2 µM,13%
same,growth inhibition,[9]; at 3.7 µM,24%
same,growth inhibition,[9]; at 11.0 µM,91% (active)
same,growth inhibition,[9]; at 33.0 µM,97% (active)
same,growth inhibition,[9]; at 100.0 µM,18%
same,growth inhibition,[10]; [16],18%
same,growth inhibition,[10]; [17],-18%
same,growth inhibition,[10]; at 50.0 µM,91.4% (active)
same,growth inhibition,[11]; at 1.2 µM,-46%
same,growth inhibition,[11]; at 3.7 µM,4%
same,growth inhibition,[11]; [16],4%
same,growth inhibition,[11]; at 11.0 µM,89% (active)
same,growth inhibition,[11]; at 33.0 µM,97% (active)
same,growth inhibition,[11]; [17],-8%
same,growth inhibition,[11]; at 50.0 µM,90.8% (active)
same,growth inhibition,[11]; at 100.0 µM,97% (active)
same,growth inhibition,[12]; at 1.2 µM,-12%
same,growth inhibition,[12]; at 3.7 µM,8%
same,growth inhibition,[12]; at 11.0 µM,78% (active)
same,growth inhibition,[12]; at 33.0 µM,98% (active)
same,growth inhibition,[12]; at 100.0 µM,98% (active)
same,growth inhibition,[13]; at 1.2 µM,-73%
same,growth inhibition,[13]; at 3.7 µM,3%
same,growth inhibition,[13]; at 11.0 µM,89% (active)
same,growth inhibition,[13]; at 33.0 µM,97% (active)
same,growth inhibition,[13]; at 100.0 µM,97% (active)
same,growth inhibition,[14]; [16],68%
same,growth inhibition,[14]; [17],98% (active)
same,growth inhibition,[14]; at 50.0 µM,89.7% (active)
same,growth inhibition,[15]; at 1.2 µM,-64%
same,growth inhibition,[15]; at 3.7 µM,-15%
same,growth inhibition,[15]; at 11.0 µM,91% (active)
same,growth inhibition,[15]; at 33.0 µM,96% (active)
same,growth inhibition,[15]; at 100.0 µM,96% (active)
